# Results published in the supplement of paper PMC3334620.
# Whole data set: some 33,000 sequences, median “E-score (-0.5 to 0.5)” near -0.04, cut for the highest 2% near 0.36. What follows is part of a selection rich in the highest values, with near analogues and random picks from the rest.
# Target: T1, Hmlalpha2 (UniProt P0CY09)
# T1 sequence: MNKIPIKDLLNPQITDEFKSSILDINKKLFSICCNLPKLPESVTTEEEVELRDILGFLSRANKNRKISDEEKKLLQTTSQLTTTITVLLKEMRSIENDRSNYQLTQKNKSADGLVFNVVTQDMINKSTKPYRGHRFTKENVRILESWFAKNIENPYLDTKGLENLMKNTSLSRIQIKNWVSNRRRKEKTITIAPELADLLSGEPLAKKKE
# Assay: PBM E-score (8-mer binding enrichment) (E-score (-0.5 to 0.5)); higher = stronger / more preferred TF binding
# Conditions: protein concentration: 200 nM; construct: GST-full length
# Procedure: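 Universal 'all 10-mer' protein binding microarrays (Agilent AMADID 015681) probed with GST-tagged S. cerevisiae TFs (full-length or DBD) made by in vitro transcription/translation (PURExpress), about 100-200 nM. Bound TF was detected with fluorescent anti-GST. Each ungapped 8-mer (which stands for itself and its reverse complement) is scored by the PBM enrichment score (E-score), a modified Wilcoxon-Mann-Whitney statistic from -0.5 to +0.5, computed with the Universal PBM Analysis Suite. Scale: above 0.35 generally sequence-specific binding.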
row,Sequence,PBM E-score
1,ACGGGTTG,-0.15
2,CGTTTAAC,0.365
3,AACATGCA,0.417
4,ACCACGTA,0.254
5,CTGATGTA,0.233
6,CACACATA,0.214
7,CGTTGTAC,0.278
8,AGCTTGTG,0.11
9,TCTCTGAA,-0.162
10,TTCACGAA,0.019
11,AGTACAAT,0.25
12,CCATGAAC,-0.0422
13,TCTAAACA,0.228
14,CATTACAG,0.326
15,ATGACTCG,-0.0578
16,AGATCCTA,-0.165
17,CCACGACA,-0.103
18,AGTGTTAT,0.269
19,GTACGCAA,0.155
20,CCTTGTTA,0.371
21,CAGCATCC,-0.176
22,ATGTTAGA,0.358
23,CATACCAA,0.141
24,ACTACAGA,0.119
25,CACCGACG,0.00164

row,Sequence,PBM E-score
1,ATTTACAA,0.453
2,GATACTCA,-0.0664
3,CGTTGTAG,0.242
4,GACCCAGA,-0.168
5,CCAACACA,0.248
6,CACATGTA,0.416
7,GGCCGACA,-0.247
8,AACTGCGT,0.257
9,CGCTCTGA,-0.135
10,AGCATGAG,0.0355
11,ACATATAT,0.27
12,GTCCCTTA,-0.127
13,ATTTACTC,0.301
14,TAGGAGAA,0.122
15,CCTTGTTC,-0.0497
16,ACTACGTG,0.144
17,CAGCCTTC,-0.301
18,AAATGTAA,0.394
19,ACAAGTAC,0.165
20,AACATAGG,0.38
21,ACGGGGGG,-0.22
22,ACTAGGAG,-0.0601
23,GGTTAACA,0.412
24,CCATGCGG,-0.12
25,GAATTACC,0.107

row,Sequence,PBM E-score
1,ACGGCGAT,-0.0673
2,ACACGATG,0.388
3,GATTACGC,0.345
4,CACGTGTA,0.444
5,GCTCCAGA,-0.207
6,CACGTAAG,0.244
7,ACACGTAG,0.351
8,TAACATTA,0.331
9,AAACACCA,-0.0494
10,CACGGTGA,0.155
11,AGGAAAGC,-0.203
12,ACCATGTG,0.188
13,ATGAGGCG,-0.102
14,GACCTTGC,-0.356
15,CACGCGGA,0.109
16,CCGCGATC,-0.238
17,GAGTGTAC,0.0265
18,AACATGGA,0.346
19,TAGGTTGA,0.0343
20,ACGCGTAT,0.357
21,CTTATAGA,-0.154
22,ACACGGTC,0.397
23,GCCAATCC,-0.151
24,ACCAGCAC,-0.0704
25,CTACAAAA,0.0813

row,Sequence,PBM E-score
1,GTTTTAAA,0.22
2,ATGCGAGG,-0.117
3,GGCCCGAA,-0.135
4,ATGAAGAC,0.028
5,CTTGTAAC,0.36
6,CGTTACAA,0.318
7,CGATGTAC,0.221
8,GGCCATTA,0.0102
9,CGTGTTCA,0.369
10,AAATTTAC,0.375
11,ATACATCG,0.299
12,CGGGAGCC,-0.33
13,GCGTTAAA,0.366
14,GTCAGTAA,0.133
15,CGCATAGC,-0.0965
16,AGACGCCT,-0.0767
17,CTCAGAAG,-0.215
18,ATCAACAG,0.136
19,AGAGTGTA,0.0904
20,CCTTGATC,-0.0105
21,CCTGTAGA,0.0876
22,AATTACGA,0.338
23,TGATCAAA,-0.137
24,ATGTAGTG,0.332
25,GTTGCGAA,0.0227

row,Sequence,PBM E-score
1,AGACATGA,0.275
2,GCCTCTGA,-0.251
3,GTGTAACA,0.411
4,CATGCGAC,0.0966
5,CACACGAC,0.223
6,GTTGTGGA,0.0527
7,AATGTTAA,0.364
8,GCAAGCTA,0.0155
9,GAACCACA,0.0162
10,CGTAATTC,0.321
11,GCATTACA,0.428
12,AGTGTAAA,0.38
13,ACAGGGAA,0.0611
14,CATTACAA,0.411
15,ATCAACAC,0.399
16,TATTTAGA,0.28
17,GTTTAAAC,0.41
18,CATGTCGA,0.386
19,CTTGAAAC,-0.111
20,AATCGTGT,0.406
21,CCATGCTC,-0.13
22,AATTAACT,0.173
23,AATGTTAG,0.185
24,CGGTTACG,0.0305
25,AAACACTC,0.109

row,Sequence,PBM E-score
1,GCAACATA,0.219
2,CGCACCGC,-0.177
3,CCACCAGG,-0.268
4,TATCGTCA,-0.00037
5,CGAAACCC,-0.121
6,TGCGTTAA,0.397
7,AGTACAAG,0.267
8,CGCGTGTC,0.262
9,TAACATAA,0.422
10,GTTGTGCA,-0.00044
11,CCATGAGG,-0.313
12,ACACGATA,0.433
13,GCATGCTA,0.00271
14,TCACACCA,-0.0124
15,ATACATAA,0.392
16,AGATTTAT,0.0596
17,TATCCTCA,-0.113
18,TGTTTAAA,0.34
19,ACACGAAT,0.356
20,AAAACAGA,0.137
21,AATTACGT,0.382
22,AACACGTC,0.377
23,CCGCCAAA,-0.105
24,AATGTAAA,0.434
25,AAATTTAT,0.201

row,Sequence,PBM E-score
1,ATCAACAT,0.44
2,CTATAACA,0.335
3,ATGTAGTA,0.391
4,CTAACAAG,0.175
5,AAGCATGT,0.377
6,CTATTACA,0.442
7,CTGTAGTC,-0.0729
8,AGGGTGTA,0.186
9,ATTAACAA,0.415
10,CGTCCCCA,-0.224
11,ATAATTAC,0.357
12,CTGCACAC,0.0406
13,ATTACAAC,0.4
14,CTCGAGTC,-0.178
15,CGGCCTAG,-0.322
16,ATCGCGTA,0.368
17,GACACGGC,0.223
18,CGTGTTAC,0.41
19,GGTTTACA,0.396
20,GCACGCCC,-0.0771
21,TGCCTACA,0.0851
22,CTGTACAA,0.288
23,ACACTTGA,-0.0396
24,GATGGTCC,-0.0351
25,CTTAAAAC,0.201
